Activity calls are given as the source filed them. Unless noted, the call rests on the fitted dose curve; in most records, active means well fitted curve in the direction sought with a large enough effect in the repeat runs; inconclusive means weak or mixed curves; inactive means no such curve, though single readings can be large; an effect the other way counts as inactive or inconclusive.
Experiments:
[1] = qHTS assay to identify small molecule antagonists of the thyroid receptor (TR) signaling pathway - cell viability counter screen (AID 743064); further: nearly all actives have a fitted effect of over 50% in size; further: potency means the concentration at half of the fitted maximal effect
How it was run: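 Viability of T3-stimulated (1 nM final) GH3.TRE-Luc cells is measured by CellTiter-Fluor fluorescence after 23.5 h compound exposure at 37 °C plus 30 min reagent incubation.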

[2] = qHTS assay to identify small molecule antagonists of the thyroid receptor (TR) signaling pathway (AID 743065); further: nearly all actives have a fitted effect of over 55% in size; further: potency means the concentration at half of the fitted maximal effect
How it was run: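 Antagonism measured as loss of luciferase signal in GH3 cells stably carrying a TRE-luciferase reporter, co-treated with compound and T3 (1 nM final) for 23.5 h at 37 C. Viability was read in the same well by CellTiter-Fluor.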

[3] = target: Estrogen receptor (Homo sapiens) (UniProt P03372); assay: qHTS assay to identify small molecule antagonists of the estrogen receptor alpha (ER-alpha) signaling pathway (AID 743069; active means well fitted curve in the direction sought with a large enough effect in the signal ratio in the repeat runs, not every such curve was filed as active; inconclusive means weak or mixed curves, or effect the other way; inactive means no such curve, though single readings can be large or run the other way; the % refers to the signal ratio; further: potency means the concentration at half of the fitted maximal effect)
Chain of Estrogen receptor (Homo sapiens) (P03372 whole entry, looked up): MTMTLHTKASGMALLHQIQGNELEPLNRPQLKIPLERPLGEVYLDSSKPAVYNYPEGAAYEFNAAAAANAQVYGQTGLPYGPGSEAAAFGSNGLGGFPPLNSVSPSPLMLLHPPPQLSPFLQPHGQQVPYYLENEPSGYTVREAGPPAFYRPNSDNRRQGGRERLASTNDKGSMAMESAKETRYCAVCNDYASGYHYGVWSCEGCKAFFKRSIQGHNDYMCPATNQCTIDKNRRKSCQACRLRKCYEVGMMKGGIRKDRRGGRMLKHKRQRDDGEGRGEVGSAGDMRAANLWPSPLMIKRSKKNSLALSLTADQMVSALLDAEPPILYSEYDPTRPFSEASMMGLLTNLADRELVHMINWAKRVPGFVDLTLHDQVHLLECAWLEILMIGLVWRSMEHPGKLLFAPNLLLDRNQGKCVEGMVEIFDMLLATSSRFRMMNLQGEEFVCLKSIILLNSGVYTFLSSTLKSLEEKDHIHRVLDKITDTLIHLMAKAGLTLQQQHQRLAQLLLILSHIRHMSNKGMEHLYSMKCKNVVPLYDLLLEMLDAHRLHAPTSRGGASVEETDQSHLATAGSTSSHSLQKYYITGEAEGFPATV
How it was run: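 Antagonist mode: compounds in DMSO were co-added with 17beta-estradiol to ER-alpha-bla HEK293 cells (2% charcoal-stripped serum) and left 18 h at 37C. Reporter inhibition was measured as FRET fluorescence after 2 h LiveBLAzer substrate at room temperature.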

[4] = target: Estrogen receptor (Homo sapiens) (UniProt P03372); assay: qHTS assay to identify small molecule agonists of the estrogen receptor alpha (ER-alpha) signaling pathway (AID 743075; calls by dose curve;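 further: HEK293 GripTite cells with ER-alpha and UAS-driven beta-lactamase reporter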)
[5] = target: Estrogen receptor (Homo sapiens) (UniProt P03372); assay: qHTS assay to identify small molecule agonists of the estrogen receptor alpha (ER-alpha) signaling pathway using the BG1 cell line (AID 743079); conditions: BG1Luc4E2 cells, ERE-luciferase agonist, 22 h; activation: at 70.3 µM (top of the series); further: nearly all actives have a fitted effect of over 20% in size; further: potency means the concentration at half of the fitted maximal effect
[6] = qHTS assay to identify small molecule antagonists of the estrogen receptor alpha (ER-alpha) signaling pathway using the BG1 cell line - cell viability counter screen (AID 743081);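 further: compound given together with 17beta-estradiol as the ER stimulus; nearly all actives have a fitted effect of over 45% in size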; further: potency means the concentration at half of the fitted maximal effect
[7] = tested on: thyroid hormone receptor (rat, GH3 cells); assay: qHTS assay to identify small molecule agonists of the thyroid receptor (TR) signaling pathway (AID 743066; calls by dose curve)
[8] = qHTS assay to identify small molecule antagonists of the estrogen receptor alpha (ER-alpha) signaling pathway - cell viability counter screen (AID 743074; calls by dose curve;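 further: HEK293 cells carrying ER-alpha-UAS-bla reporter stimulated with 17beta-estradiol; nearly all actives have a fitted effect of over 45% in size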; further: potency means the concentration at half of the fitted maximal effect)
Aromatase (Homo sapiens) = Aromatase (Homo sapiens) (UniProt P11511); assay: qHTS assay to identify aromatase inhibitors (AID 743083); further: nearly all actives have a fitted effect of over 55% in size; further: potency means the concentration at half of the fitted maximal effect
Chain of Aromatase (Homo sapiens) (P11511 whole entry, looked up): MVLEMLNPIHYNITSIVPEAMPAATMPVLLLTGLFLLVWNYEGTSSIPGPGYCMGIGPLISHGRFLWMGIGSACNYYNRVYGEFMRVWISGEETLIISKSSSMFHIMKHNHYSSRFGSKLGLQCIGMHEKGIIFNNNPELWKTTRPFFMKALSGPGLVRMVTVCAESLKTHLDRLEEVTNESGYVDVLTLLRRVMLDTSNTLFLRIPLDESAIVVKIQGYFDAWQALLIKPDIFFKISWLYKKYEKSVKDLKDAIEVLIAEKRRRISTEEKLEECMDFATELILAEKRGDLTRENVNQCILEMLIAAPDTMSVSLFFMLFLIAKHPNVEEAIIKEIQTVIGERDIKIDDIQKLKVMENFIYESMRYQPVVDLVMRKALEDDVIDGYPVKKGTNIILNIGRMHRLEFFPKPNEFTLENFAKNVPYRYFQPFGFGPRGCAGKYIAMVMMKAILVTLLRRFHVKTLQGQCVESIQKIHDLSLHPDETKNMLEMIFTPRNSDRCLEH

[9] = qHTS assay to identify small molecule antagonists of the estrogen receptor alpha (ER-alpha) signaling pathway using the BG1 cell line (AID 743080; calls by dose curve;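 further: BG1 cells stimulated with 17beta-estradiol alongside compound; nearly all actives have a fitted effect of over 25% in size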; further: potency means the concentration at half of the fitted maximal effect)
How it was run: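 After 5 days in phenol-red-free 10% charcoal-stripped FBS medium, BG1-Luc-4E2 cells were seeded, left 24 h at 37 C, co-treated with compounds and 17beta-estradiol for 21.5 h, then assayed for viability and luciferase.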

Measured: Potency

Cc1c(C)c2c(c(C)c1OC(=O)CCC(=O)OCCO)CC[C@@](C)(CCC[C@H](C)CCC[C@H](C)CCCC(C)C)O2
inactive: [4] | [5] | [6]
active: [1] 11.9 µM | [2] 23.7 µM | [3] 9.52 µM [inconclusive]

c1cc(N(CC2CO2)CC2CO2)ccc1Cc1ccc(N(CC2CO2)CC2CO2)cc1 (stereo not drawn)
active: [1] 13.7 µM | [2] 8.63 µM | Aromatase (Homo sapiens) 30.6 µM
inactive: [7] | [8]

CC(=O)OCC[N+](C)(C)C
inactive: [1] | [2] | [7] | [8] | [6] | Aromatase (Homo sapiens)

CC(C)C[C@H](NC(=O)[C@H](CCc1ccccc1)NC(=O)CN1CCOCC1)C(=O)N[C@@H](Cc1ccccc1)C(=O)N[C@@H](CC(C)C)C(=O)[C@@]1(C)CO1
inactive: [6]
active: [1] 0.0422 µM | [2] 0.0298 µM | [3] 0.601 µM [inconclusive] | [9] 0.188 µM | Aromatase (Homo sapiens) 0.0335 µM

C[C@@H](O[C@H]1OCCN(Cc2n[nH]c(=O)[nH]2)[C@H]1c1ccc(F)cc1)c1cc(C(F)(F)F)cc(C(F)(F)F)c1
active: [1] 13.3 µM | [2] 10.6 µM | Aromatase (Homo sapiens) 29.8 µM
inactive: [6]

C[C@@H]1CN(CCCn2c3ccccc3c3ccccc32)C[C@H](C)N1
inactive: [6]
active: [1] 10.6 µM | [2] 8.41 µM

CC(=O)N/N=C/c1ccc([N+](=O)[O-])o1
inactive: [3] | [8] | [4] | [9] | [6]
active: [1] 18.8 µM | [2] 16.8 µM

CC(C)Nc1cccnc1N1CCN(C(=O)c2cc3cc(NS(C)(=O)=O)ccc3[nH]2)CC1
not listed: [2]
inactive: all other assays above

C[C@@]12CCC[C@H]1[C@@H]1CC[C@H]3C[C@@H](O)CC[C@]3(C)[C@H]1CC2
inactive: [1] | [2] | [7] | [6]

CN1C[C@H](C(=O)N[C@]2(C)O[C@@]3(O)[C@@H]4CCCN4C(=O)[C@H](Cc4ccccc4)N3C2=O)C[C@@H]2c3cccc4[nH]cc(c34)C[C@H]21
active: [1] 21.1 µM | [2] 26.6 µM
not listed: [5] | [7]
inactive: all other assays above

CC1=C(Br)C(=O)C(Br)=C/C1=C(/c1ccccc1S(=O)(=O)O)c1cc(Br)c(O)c(Br)c1C
active: [1] 46.6 µM | [2] 18.6 µM | [6] 37 µM | Aromatase (Homo sapiens) 18.6 µM
inactive: [7]

CCCCC(CC)COP(=O)(O)O (stereo not drawn)
active: [3] 39.6 µM [inconclusive]
not listed: [2]
inactive: all other assays above

O=c1cc(-c2ccccc2)oc2ccc3ccccc3c12
inactive: [1] | [7] | [4] | [6]
active: [2] 9.69 µM | [5] 2.43 µM | Aromatase (Homo sapiens) 13.7 µM

CCC1CO1 (stereo not drawn)
inactive: [1] | [2] | [7] | [6] | Aromatase (Homo sapiens)

CCC1NC(=O)c2cc(S(N)(=O)=O)c(Cl)cc2N1 (stereo not drawn)
inactive: [1] | [2] | [7] | [6] | Aromatase (Homo sapiens)

COc1cc(Nc2c(C#N)cnc3cc(OCCCN4CCN(C)CC4)c(OC)cc23)c(Cl)cc1Cl
active: [1] 11.9 µM | [2] 9.44 µM | [8] 26.8 µM | Aromatase (Homo sapiens) 26.6 µM

C[C@@H]1CC(=O)NN=C1c1ccc(NN=C(C#N)C#N)cc1
inactive: [3] | [8] | [4] | [9]
active: [1] 15 µM | [2] 13.3 µM | [6] 23.7 µM | Aromatase (Homo sapiens) 29.8 µM

CC/C=C1/OC(=O)c2ccccc21
inactive: [1] | [2] | [7] | [8] | [6] | Aromatase (Homo sapiens)

CC1(CN2CCC(n3c(=O)[nH]c4ccccc43)CC2)OCc2ccccc2-n2cccc21 (stereo not drawn)
active: [1] 29.8 µM | [2] 26.6 µM | [9] 29.8 µM
inactive: [8] | [4] | [6]

CCCCCCNC(=O)n1cc(F)c(=O)[nH]c1=O
active: [1] 10.6 µM | [2] 2.66 µM
inactive: [7] | [8] | [6] | Aromatase (Homo sapiens)

CC1CC(C)C(=O)C1=O (stereo not drawn)
inactive: [1] | [2] | [7] | [8] | [6] | Aromatase (Homo sapiens)

CC[C@]1(O)C[C@H]2CN(CCc3c([nH]c4ccccc34)[C@@](C(=O)OC)(c3cc4c(cc3OC)N(C=O)[C@H]3[C@@](O)(C(=O)OC)[C@H](OC(C)=O)[C@]5(CC)C=CCN6CC[C@]43[C@@H]65)C2)C1
active: [1] 0.106 µM | [2] 0.0944 µM | [9] 0.0531 µM
inactive: [7] | [6] | Aromatase (Homo sapiens)

COC(=O)C1=C(C)NC(C)=C(C(=O)O[C@@H]2CCCN(Cc3ccccc3)C2)[C@@H]1c1cccc([N+](=O)[O-])c1
inactive: [8] | [4] | [5] | [9]
active: [1] 26.6 µM | [2] 11.9 µM | [3] 26.8 µM [inhibitor] | Aromatase (Homo sapiens) 29.8 µM

Cc1ccc2c(Br)cc(Br)c(O)c2n1
active: [1] 26.6 µM | [2] 18.8 µM
inactive: [8] | [6]

COc1ccccc1NC(=O)c1cc2ccccc2cc1O
active: [2] 17.2 µM | Aromatase (Homo sapiens) 24.3 µM
inactive: [1] | [7] | [4]

CN1CCCC(n2nc(Cc3ccc(Cl)cc3)c3ccccc3c2=O)CC1 (stereo not drawn)
active: [1] 21.1 µM | [2] 21.1 µM
not listed: [6] | [7]
inactive: all other assays above

O=C1NCCN1CCO
inactive: [1] | [2] | [7] | [8] | [6] | Aromatase (Homo sapiens)

CN1CCCC(CC2c3ccccc3Sc3ccccc32)C1 (stereo not drawn)
active: [1] 9.02 µM | [2] 7.17 µM
not listed: [7]
inactive: all other assays above

CCCCCCCC/C=C\CCCCCCCCO
inactive: [1] | [2] | [7] | [6] | Aromatase (Homo sapiens)

C[C@H]1c2cccc(O)c2C(O)=C2C(=O)[C@]3(O)C(O)=C(C(N)=O)C(=O)[C@@H](N(C)C)[C@@H]3[C@@H](O)[C@@H]21
not listed: [1] | [3]
inactive: all other assays above

CCOc1cccc(-n2cc(C(=O)N3CCN(c4cc(C(=O)O)c5ccccc5c4)CC3)nc2-c2ccc(C)cc2)c1
inactive: [7] | [6] | Aromatase (Homo sapiens)

Cc1[nH]cnc1CN1CCc2c(c3ccccc3n2C)C1=O
inactive: [8] | [6] | Aromatase (Homo sapiens)

C=C/C(C)=C/C/C=C(\C)CCC=C(C)C
not listed: [1] | [2]
inactive: all other assays above
